# The supplement of paper PMC4022240
# ± gives the standard deviation.
# T1: HaloTag-ATRX ADD domain (163-292)
# T1 chain: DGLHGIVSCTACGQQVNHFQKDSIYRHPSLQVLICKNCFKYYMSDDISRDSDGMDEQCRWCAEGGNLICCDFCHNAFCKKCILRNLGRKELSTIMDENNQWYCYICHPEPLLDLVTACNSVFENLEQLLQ
# B1: H2A 1-13 S G Rme2s G Kac Q G G K A R A K (peptide)
# chain: SGRGKQGGKARAK
# B2: H2A 1-13 Sph G R G Kac Q G G K A R A K (peptide)
# chain: SGRGKQGGKARAK
# B3: H2A 1-13 S G Rcit G K Q G G K A R A K (peptide)
# chain: SGRGKQGGKARAK
# B4: H2A 1-13 S G Rme G Kac Q G G K A R A K (peptide)
# chain: SGRGKQGGKARAK
# B5: H2A 1-13 Sph G R G K Q G G K A R A K (peptide)
# chain: SGRGKQGGKARAK
# B6: H2A 1-13 S G Rcit G Kac Q G G K A R A K (peptide)
# chain: SGRGKQGGKARAK
# B7: H2A 1-13 S G Rme G K Q G G K A R A K (peptide)
# chain: SGRGKQGGKARAK
# B8: H2A 1-13 Sph G R G K Q G G Kac A R A K (peptide)
# chain: SGRGKQGGKARAK
# B9: H2A 1-13 S G Rme2s G K Q G G K A R A K (peptide)
# chain: SGRGKQGGKARAK
# B10: H2A 1-13 S G Rme2a G Kac Q G G K A R A K (peptide)
# chain: SGRGKQGGKARAK
# Columns and labels:
# Assay in all cases: peptide microarray binding signal (635 nm), min-max normalized on array (fraction of array maximum); higher = stronger binding
# Details in all cases: peptide region: H2A 1-13
# [1] = molecular target: T1, HaloTag-ATRX ADD domain (163-292)
# Protocol: (§1)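 Histone 13-mer peptides were synthesized as cellulose conjugates with a C-terminal 20-atom PEG linker and printed in triplicate on nitrocellulose. The sequence given is the unmodified backbone; PTMs (Kme1/2/3, Kac, Sph/Tph, Rme/Rme2a/Rme2s, Rcit) are listed in the label and the 'peptide modifications' condition. Slides were probed at 4 °C for 1 h with biotin-labelled (HQ)5-HaloTag reader fusions (ATRX-ADD, ING2-PHD) then streptavidin-Alexa647, or with rabbit histone antibodies then anti-rabbit Alexa647. The mean 635 nm signal of the triplicate spots was scaled 0-1 between the lowest and highest values on each array.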
# [2] = molecular target: HaloTag-ING2 PHD (mouse Ing2 200-280)
# Protocol: as §1
# [3] = molecular target: anti-H3K4me3 antibody ab8580
# Protocol: as §1
# [4] = molecular target: anti-H3K9me3 antibody ab8898
# Protocol: as §1
# [5] = peptide modifications: H2AR3me2s H2AK5ac, binder concentration: 1:2,000 dilution
# [6] = peptide modifications: H2AR3me2s H2AK5ac, binder concentration: 1:10,000 dilution
# [7] = peptide modifications: H2AS1ph H2AK5ac, binder concentration: 1:2,000 dilution
# [8] = peptide modifications: H2AS1ph H2AK5ac, binder concentration: 1:10,000 dilution
# [9] = peptide modifications: H2AR3cit, binder concentration: 1:2,000 dilution
# [10] = peptide modifications: H2AR3cit, binder concentration: 1:10,000 dilution
# [11] = peptide modifications: H2AR3me1 H2AK5ac, binder concentration: 1:2,000 dilution
# [12] = peptide modifications: H2AR3me1 H2AK5ac, binder concentration: 1:10,000 dilution
# [13] = peptide modifications: H2AS1ph, binder concentration: 1:2,000 dilution
# [14] = peptide modifications: H2AS1ph, binder concentration: 1:10,000 dilution
# [15] = peptide modifications: H2AR3cit H2AK5ac, binder concentration: 1:2,000 dilution
# [16] = peptide modifications: H2AR3cit H2AK5ac, binder concentration: 1:10,000 dilution
# [17] = peptide modifications: H2AR3me1, binder concentration: 1:2,000 dilution
# [18] = peptide modifications: H2AR3me1, binder concentration: 1:10,000 dilution
# [19] = peptide modifications: H2AS1ph H2AK9ac, binder concentration: 1:2,000 dilution
# [20] = peptide modifications: H2AR3me2s, binder concentration: 1:2,000 dilution
# [21] = peptide modifications: H2AR3me2s, binder concentration: 1:10,000 dilution
# [22] = peptide modifications: H2AR3me2a H2AK5ac, binder concentration: 1:2,000 dilution
# [23] = peptide modifications: H2AR3me2a H2AK5ac, binder concentration: 1:10,000 dilution
binder,measurement,setting,value
B1,peptide microarray binding signal,"[1]; peptide modifications: H2AR3me2s H2AK5ac, binder concentration: 50 nM",0.00458 ± 0.00026
same,peptide microarray binding signal,"[1]; peptide modifications: H2AR3me2s H2AK5ac, binder concentration: 500 nM",0.00562 ± 0.00037
same,peptide microarray binding signal,"[2]; peptide modifications: H2AR3me2s H2AK5ac, binder concentration: 10 nM",0.00603 ± 0.00016
same,peptide microarray binding signal,"[2]; peptide modifications: H2AR3me2s H2AK5ac, binder concentration: 100 nM",0.00461 ± 7.6e-05
same,peptide microarray binding signal,[3]; [5],0.000736
same,peptide microarray binding signal,[3]; [6],0.0012 ± 1.2e-05
same,peptide microarray binding signal,[4]; [5],0.000589 ± 9.4e-06
same,peptide microarray binding signal,[4]; [6],0.00179 ± 6.1e-05
B2,peptide microarray binding signal,"[1]; peptide modifications: H2AS1ph H2AK5ac, binder concentration: 50 nM",0.00298 ± 3.8e-05
same,peptide microarray binding signal,"[1]; peptide modifications: H2AS1ph H2AK5ac, binder concentration: 500 nM",0.00752 ± 0.00011
same,peptide microarray binding signal,"[2]; peptide modifications: H2AS1ph H2AK5ac, binder concentration: 10 nM",0.00292 ± 9.7e-05
same,peptide microarray binding signal,"[2]; peptide modifications: H2AS1ph H2AK5ac, binder concentration: 100 nM",0.00276 ± 0.00011
same,peptide microarray binding signal,[3]; [7],0.000264 ± 5.6e-06
same,peptide microarray binding signal,[3]; [8],0.000685 ± 7.2e-06
same,peptide microarray binding signal,[4]; [7],0.000257 ± 2.7e-06
same,peptide microarray binding signal,[4]; [8],0.000577 ± 6.2e-06
B3,peptide microarray binding signal,"[1]; peptide modifications: H2AR3cit, binder concentration: 50 nM",0.00257 ± 6.9e-05
same,peptide microarray binding signal,"[1]; peptide modifications: H2AR3cit, binder concentration: 500 nM",0.00614 ± 6.4e-05
same,peptide microarray binding signal,"[2]; peptide modifications: H2AR3cit, binder concentration: 10 nM",0.00137 ± 3.3e-05
same,peptide microarray binding signal,"[2]; peptide modifications: H2AR3cit, binder concentration: 100 nM",0.00262 ± 0.0002
same,peptide microarray binding signal,[3]; [9],0.000245 ± 2.6e-06
same,peptide microarray binding signal,[3]; [10],0.000514 ± 5.5e-06
same,peptide microarray binding signal,[4]; [9],0.000181
same,peptide microarray binding signal,[4]; [10],0.000404 ± 4.4e-06
B4,peptide microarray binding signal,"[1]; peptide modifications: H2AR3me1 H2AK5ac, binder concentration: 50 nM",0.00467 ± 0.00064
same,peptide microarray binding signal,"[1]; peptide modifications: H2AR3me1 H2AK5ac, binder concentration: 500 nM",0.00424 ± 0.00012
same,peptide microarray binding signal,"[2]; peptide modifications: H2AR3me1 H2AK5ac, binder concentration: 10 nM",0.002507 ± 1.4e-05
same,peptide microarray binding signal,"[2]; peptide modifications: H2AR3me1 H2AK5ac, binder concentration: 100 nM",0.00305 ± 0.00059
same,peptide microarray binding signal,[3]; [11],0.000434 ± 2.9e-05
same,peptide microarray binding signal,[3]; [12],0.000571
same,peptide microarray binding signal,[4]; [11],0.000242 ± 6.7e-06
same,peptide microarray binding signal,[4]; [12],0.000634
B5,peptide microarray binding signal,"[1]; peptide modifications: H2AS1ph, binder concentration: 50 nM",0.00235 ± 3.8e-05
same,peptide microarray binding signal,"[1]; peptide modifications: H2AS1ph, binder concentration: 500 nM",0.00462 ± 0.00011
same,peptide microarray binding signal,"[2]; peptide modifications: H2AS1ph, binder concentration: 10 nM",0.002148 ± 1.2e-05
same,peptide microarray binding signal,"[2]; peptide modifications: H2AS1ph, binder concentration: 100 nM",0.00312 ± 0.00029
same,peptide microarray binding signal,[3]; [13],0.000208 ± 2.2e-06
same,peptide microarray binding signal,[3]; [14],0.000342 ± 3.8e-06
same,peptide microarray binding signal,[4]; [13],0.000166 ± 3.6e-06
same,peptide microarray binding signal,[4]; [14],0.000231 ± 2.6e-06
B6,peptide microarray binding signal,"[1]; peptide modifications: H2AR3cit H2AK5ac, binder concentration: 50 nM",0.00389 ± 0.00015
same,peptide microarray binding signal,"[1]; peptide modifications: H2AR3cit H2AK5ac, binder concentration: 500 nM",0.00481 ± 0.00026
same,peptide microarray binding signal,"[2]; peptide modifications: H2AR3cit H2AK5ac, binder concentration: 10 nM",0.00519 ± 0.00013
same,peptide microarray binding signal,"[2]; peptide modifications: H2AR3cit H2AK5ac, binder concentration: 100 nM",0.00567 ± 0.00026
same,peptide microarray binding signal,[3]; [15],0.001 ± 3.7e-05
same,peptide microarray binding signal,[3]; [16],0.0016
same,peptide microarray binding signal,[4]; [15],0.000634 ± 9.9e-06
same,peptide microarray binding signal,[4]; [16],0.0015 ± 4.4e-05
B7,peptide microarray binding signal,"[1]; peptide modifications: H2AR3me1, binder concentration: 50 nM",0.00254 ± 4.9e-05
same,peptide microarray binding signal,"[1]; peptide modifications: H2AR3me1, binder concentration: 500 nM",0.005096 ± 3.3e-05
same,peptide microarray binding signal,"[2]; peptide modifications: H2AR3me1, binder concentration: 10 nM",0.00286 ± 0.00013
same,peptide microarray binding signal,"[2]; peptide modifications: H2AR3me1, binder concentration: 100 nM",0.004039 ± 3.4e-05
same,peptide microarray binding signal,[3]; [17],0.000491 ± 9.7e-06
same,peptide microarray binding signal,[3]; [18],0.000514 ± 5.5e-06
same,peptide microarray binding signal,[4]; [17],0.000181
same,peptide microarray binding signal,[4]; [18],0.000404 ± 8.8e-06
B8,peptide microarray binding signal,"[1]; peptide modifications: H2AS1ph H2AK9ac, binder concentration: 500 nM",0.005476 ± 3.5e-05
same,peptide microarray binding signal,"[2]; peptide modifications: H2AS1ph H2AK9ac, binder concentration: 100 nM",0.00354 ± 0.00045
same,peptide microarray binding signal,[3]; [19],0.000208 ± 2.2e-06
same,peptide microarray binding signal,[4]; [19],0.000121 ± 1.3e-06
B9,peptide microarray binding signal,"[1]; peptide modifications: H2AR3me2s, binder concentration: 50 nM",0.00696 ± 0.0016
same,peptide microarray binding signal,"[1]; peptide modifications: H2AR3me2s, binder concentration: 500 nM",0.0101 ± 0.00014
same,peptide microarray binding signal,"[2]; peptide modifications: H2AR3me2s, binder concentration: 10 nM",0.00519 ± 0.00018
same,peptide microarray binding signal,"[2]; peptide modifications: H2AR3me2s, binder concentration: 100 nM",0.00893 ± 0.00025
same,peptide microarray binding signal,[3]; [20],0.00108 ± 4.1e-05
same,peptide microarray binding signal,[3]; [21],0.00183 ± 9.6e-05
same,peptide microarray binding signal,[4]; [20],0.000755 ± 7.7e-05
same,peptide microarray binding signal,[4]; [21],0.000923 ± 2.5e-05
B10,peptide microarray binding signal,"[1]; peptide modifications: H2AR3me2a H2AK5ac, binder concentration: 50 nM",0.00354 ± 0.00011
same,peptide microarray binding signal,"[1]; peptide modifications: H2AR3me2a H2AK5ac, binder concentration: 500 nM",0.00657 ± 0.00029
same,peptide microarray binding signal,"[2]; peptide modifications: H2AR3me2a H2AK5ac, binder concentration: 10 nM",0.00352 ± 5e-05
same,peptide microarray binding signal,"[2]; peptide modifications: H2AR3me2a H2AK5ac, binder concentration: 100 nM",0.00454 ± 0.00022
same,peptide microarray binding signal,[3]; [22],0.0005474 ± 5.3e-06
same,peptide microarray binding signal,[3]; [23],0.00137 ± 1.3e-05
same,peptide microarray binding signal,[4]; [22],0.000468 ± 9e-06
same,peptide microarray binding signal,[4]; [23],0.00104 ± 1.1e-05
